# Several values for one entry are separate records, joined by “and”; a condition that tells them apart may be missing. Equal entries are not always repeated. Inconclusive results are not listed. Activity calls are given as the source filed them. How the source made its calls, unless noted: active means hit-call score of the fitted dose curve at least 0.9, where 1 is the maximum; inactive means score below 0.9.
# What was measured:
# [1] = molecular target: Bile acid receptor (Homo sapiens) (UniProt Q96RI1); test: ATG_FXR_TRANS: Attagene TRANS-FACTORIAL HepG2 Assay for Farnesoid X Receptor (FXR) (AID 2282979; active means hit-call score of the fitted dose curve at least 0.9, where 1 is the maximum;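 further: hits raise reporter mRNA above DMSO so AC50 marks FXR activation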); conditions: HepG2 Attagene TRANS FXR-GAL4 reporter transcription
# Outline: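 Reporter transcripts from transfected HepG2 cells were measured 24 h after dosing, using RT-PCR with capillary electrophoresis of 6-FAM-labelled fragments. The read-out reflects activity of exogenous FXR-Gal4 chimera on GAL4-UAS units, with induction relative to DMSO.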
# [2] = ATG_M_32_TRANS: Attagene TRANS-FACTORIAL HepG2 Assay for M32 Transcription Factor (Internal Marker) (AID 2282984; active means hit-call score of the fitted dose curve at least 0.9, where 1 is the maximum;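 further: transcript level of a background control reporter unit measured by RT-PCR and capillary electrophoresis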); conditions: HepG2 Attagene TRANS M32 internal marker reporter
# Outline: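 Internal-marker readout from a multiplexed transcription reporter panel. HepG2 cells were transfected with GAL4-UAS reporter units, treated 24 hours, and reporter transcript levels determined by fluorescence after RT-PCR and capillary separation.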
# [3] = molecular target: Nuclear receptor subfamily 4 group A member 2 (Homo sapiens) (UniProt P43354); test: ATG_NURR1_TRANS: Attagene TRANS-FACTORIAL HepG2 Assay for human Nuclear Receptor Related Protein 1 (NURR1) (AID 2282985; active means hit-call score of the fitted dose curve at least 0.9, where 1 is the maximum); conditions: HepG2 Attagene TRANS reporter, mRNA readout
# Outline: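 Endpoint: reporter mRNA increase relative to DMSO. HepG2 cells transfected with reporter units, treated 24 h; RNA processed by RT-PCR, labelling, HpaI digestion and capillary electrophoresis.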
# [4] = molecular target: Transcriptional activator Myb (Homo sapiens) (UniProt P10242); test: ATG_Myb_CIS: Attagene CIS-FACTORIAL HepG2 Assay for human Myeloblastosis (Myb) Proto-Oncogene Transcription Factor (AID 2282986); conditions: HepG2 Attagene CIS-FACTORIAL Myb reporter transcription; actives raise or lower the signal
# Outline: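 After 24 h of compound dosing, total RNA from transfected HepG2 cells is reverse-transcribed and the reporter sequences amplified, labeled and separated by capillary electrophoresis. Values come from bidirectional fitting against DMSO.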
# [5] = molecular target: Nuclear respiratory factor 1 (Homo sapiens) (UniProt Q16656); test: ATG_NRF1_CIS: Attagene CIS-FACTORIAL HepG2 Assay for human Nuclear Respiratory Factor 1 (NRF1) Orphan Gene (AID 2282987); conditions: HepG2 NRF1 cis-element reporter, Attagene multiplex; actives raise or lower the signal
# Outline: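 Measured: fluorescent reporter-specific RT-PCR products from transfected HepG2 cells, separated by capillary electrophoresis. Exposure lasted 24 h. Analysis used bidirectional curve fitting with DMSO as negative control.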
# [6] = ATG_NFI_CIS: Attagene CIS-FACTORIAL HepG2 Assay for human Nuclear Factor I (NFI) (AID 2282989); conditions: HepG2 cis-regulatory reporter, NFI response element transcription; actives raise or lower the signal
# Outline: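 HepG2 cells transiently transfected with cis-element-driven multiplexed reporter transcription units, dosed for 24 h. Reporter mRNA quantified by RT-PCR, fluorescent labelling, HpaI digestion and capillary electrophoresis; bidirectional fit versus DMSO baseline.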
# [7] = molecular target: Myc proto-oncogene protein (Homo sapiens) (UniProt P01106); test: ATG_Myc_CIS: Attagene CIS-FACTORIAL HepG2 Assay for human Myelocytomatosis (Myc) Proto-Oncogene Transcription Factor (AID 2282990); conditions: HepG2, Attagene cis-reporter transcription factor activity; actives raise or lower the signal
# Outline: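 Fluorescence intensity of reporter-specific cDNA fragments, separated by capillary electrophoresis, gives the signal. Transfected HepG2 cells carrying cis-promoter reporter constructs are incubated with compound for 24 h; DMSO serves as baseline.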
# [8] = ATG_NF_kB_CIS: Attagene CIS-FACTORIAL HepG2 Assay for human Nuclear Factor Kappa B (NF-kB) (AID 2282991); conditions: HepG2 Attagene cis-factorial NF-kB reporter mRNA; actives raise or lower the signal
# Outline: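 Fluorescence of labelled RT-PCR products separated by capillary electrophoresis gives reporter mRNA levels from transfected HepG2 cells exposed 24 h; values are fitted in both directions relative to DMSO.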
# [9] = ATG_NRF2_ARE_CIS: Attagene CIS-FACTORIAL HepG2 Assay for human Nuclear Factor Erythroid 2 Related Factor 2 (NFR2) response to Antioxidant Response Elements (ARE) (AID 2282992); conditions: HepG2 Attagene ARE/NRF2 reporter, transcription factor activity; actives raise or lower the signal
# Outline: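 Readout: reporter mRNA quantified by RT-PCR plus FAM-labelled primer extension, HpaI digestion and capillary electrophoresis, 24 h after dosing transfected HepG2 cells. Gain or loss of signal is fitted bidirectionally against DMSO baseline.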
# [10] = ATG_Oct_MLP_CIS: Attagene CIS-FACTORIAL HepG2 Assay for human Octamer-Binding Transcription Factor (Oct) (AID 2282993); conditions: HepG2 Attagene cis-factorial Oct reporter, mRNA; actives raise or lower the signal
# Outline: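 HepG2 cells transiently transfected with cis-promoter-driven multiplexed reporter transcription units, dosed for 24 h. Reporter mRNA quantified by RT-PCR, fluorescent labelling, HpaI digestion and capillary electrophoresis; bidirectional fits versus DMSO baseline.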
# [11] = molecular target: Cellular tumor antigen p53 (Homo sapiens) (UniProt P04637); test: ATG_p53_CIS: Attagene CIS-FACTORIAL HepG2 Assay for human p53 Transcription Factor (AID 2282994); conditions: HepG2 p53 cis-element reporter, Attagene mRNA; actives raise or lower the signal
# Outline: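 Read-out: reporter mRNA by RT-PCR plus capillary electrophoresis with fluorescence detection. Human HepG2 liver cells carried transfected multi-reporter cis-element constructs, dosed 24 h. Gain or loss of signal fitted bidirectionally against DMSO control.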
# [12] = molecular target: Oxysterols receptor LXR-alpha (Homo sapiens) (UniProt Q13133); test: ATG_LXRa_TRANS: Attagene TRANS-FACTORIAL HepG2 Assay for human Liver X Receptor alpha (LXRa) (AID 2282980; active means hit-call score of the fitted dose curve at least 0.9, where 1 is the maximum); conditions: HepG2 Attagene TRANS reporter, LXRa transactivation
# Outline: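 Chemical-induced reporter mRNA measured by RT-PCR with fluorescent labelling and capillary electrophoresis after 24 h dosing of transiently transfected HepG2 cells expressing exogenous NR-Gal4 chimeras; increases scored against DMSO baseline.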
# [13] = molecular target: Oxysterols receptor LXR-beta (Homo sapiens) (UniProt P55055); test: ATG_LXRb_TRANS: Attagene TRANS-FACTORIAL HepG2 Assay for human Liver X Receptor beta (LXRb) (AID 2282981; active means hit-call score of the fitted dose curve at least 0.9, where 1 is the maximum); conditions: HepG2 Attagene TRANS GAL4-LXRb reporter, mRNA
# Outline: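 Multiplexed reporter assay, HepG2, 24 h dosing. Fluorescence of labelled RT-PCR products after capillary electrophoresis gives transcript level; positive fitting direction relative to DMSO.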
# [14] = molecular target: Hepatocyte nuclear factor 4-alpha (Homo sapiens) (UniProt P41235); test: ATG_HNF4a_TRANS: Attagene TRANS-FACTORIAL HepG2 Assay for human Hepatocyte Nuclear Factor 4 alpha (HNF4a) (AID 2282982; active means hit-call score of the fitted dose curve at least 0.9, where 1 is the maximum); conditions: HepG2 HNF4a transactivation reporter, mRNA readout
# Outline: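 Endpoint reflects transcriptional activation of a GAL4-UAS reporter by an HNF4a-GAL4 chimera in transfected HepG2 cells, 24 h post-dosing. Fluorescence from RT-PCR products separated by capillary electrophoresis; DMSO baseline.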
# [15] = ATG_M_06_TRANS: Attagene TRANS-FACTORIAL HepG2 Assay for M06 Transcription Factor (Internal Marker) (AID 2282983; active means hit-call score of the fitted dose curve at least 0.9, where 1 is the maximum); conditions: HepG2 Attagene TRANS M06 internal marker reporter
# Outline: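 Background-control reporter readout: after 24 h chemical exposure of transiently transfected HepG2 (GAL4-UAS reporter units), mRNA quantified by RT-PCR with fluorescent labeling and capillary electrophoresis. Gain-of-signal fitting against DMSO baseline.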
# [16] = BSK_3C_TissueFactor: BioMAP Diversity Plus: 3C Assay for Tissue Factor Biomarker Activity (AID 2282997); conditions: BioMAP 3C HUVEC, tissue factor biomarker readout; actives raise or lower the signal
# Outline: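 Tissue factor on primary human umbilical vein endothelium was read by ELISA 24 h after dosing, gain or loss relative to DMSO. Cytotoxicity ran alongside via SRB (0.1%, TCA-fixed, 560 nm).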
# [17] = BSK_3C_uPAR: BioMAP Diversity Plus: 3C Assay for Urokinase-type plasminogen activator receptor (uPAR) Biomarker Activity (AID 2282998); conditions: BioMAP 3C HUVEC, uPAR biomarker ELISA; actives raise or lower the signal
# Outline: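 Human umbilical vein endothelial primary cells were exposed to test chemical for 24 h. Cell-surface uPAR was then quantified by ELISA, and responses were fitted bidirectionally against DMSO as negative control and baseline.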
# [18] = BSK_3C_VCAM1: BioMAP Diversity Plus: 3C Assay for Vascular cell adhesion molecule 1 (VCAM1) Biomarker Activity (AID 2282999); conditions: BioMAP 3C HUVEC, VCAM1 ELISA, cytokine-stimulated; actives raise or lower the signal
# Outline: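 HUVEC primary cells, 24 h compound exposure; VCAM-1 by ELISA; gain/loss of signal fitted bidirectionally vs DMSO baseline.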
# [19] = BSK_4H_Eotaxin3: BioMAP Diversity Plus: 4H Assay for Eotaxin 3 Biomarker Activity (AID 2283000); conditions: primary human endothelial cells (HUVEC); actives raise or lower the signal
# Outline: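 Human umbilical vein endothelial cells (BSK_4H system) dosed with test chemical; Eotaxin-3 (CCL26) measured by ELISA 24 h after dosing. Bidirectional curve fitting relative to DMSO negative control as baseline.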
# Oxysterols receptor LXR-beta (Homo sapiens), sequence (P55055 whole entry, looked up, the tested form may be a part): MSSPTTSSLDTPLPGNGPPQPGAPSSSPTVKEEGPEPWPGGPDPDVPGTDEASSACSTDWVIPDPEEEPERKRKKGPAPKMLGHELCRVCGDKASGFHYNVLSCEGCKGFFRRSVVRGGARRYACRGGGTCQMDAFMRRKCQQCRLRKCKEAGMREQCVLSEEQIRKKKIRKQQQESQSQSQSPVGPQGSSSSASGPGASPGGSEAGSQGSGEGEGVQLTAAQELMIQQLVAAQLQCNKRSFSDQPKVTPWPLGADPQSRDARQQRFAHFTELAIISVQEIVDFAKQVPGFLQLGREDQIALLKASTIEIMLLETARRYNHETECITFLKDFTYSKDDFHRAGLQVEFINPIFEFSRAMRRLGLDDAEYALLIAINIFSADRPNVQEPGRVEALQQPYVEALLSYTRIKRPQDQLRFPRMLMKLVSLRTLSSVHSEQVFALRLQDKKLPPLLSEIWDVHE
# Myc proto-oncogene protein (Homo sapiens), sequence (P01106 whole entry, looked up, the tested form may be a part): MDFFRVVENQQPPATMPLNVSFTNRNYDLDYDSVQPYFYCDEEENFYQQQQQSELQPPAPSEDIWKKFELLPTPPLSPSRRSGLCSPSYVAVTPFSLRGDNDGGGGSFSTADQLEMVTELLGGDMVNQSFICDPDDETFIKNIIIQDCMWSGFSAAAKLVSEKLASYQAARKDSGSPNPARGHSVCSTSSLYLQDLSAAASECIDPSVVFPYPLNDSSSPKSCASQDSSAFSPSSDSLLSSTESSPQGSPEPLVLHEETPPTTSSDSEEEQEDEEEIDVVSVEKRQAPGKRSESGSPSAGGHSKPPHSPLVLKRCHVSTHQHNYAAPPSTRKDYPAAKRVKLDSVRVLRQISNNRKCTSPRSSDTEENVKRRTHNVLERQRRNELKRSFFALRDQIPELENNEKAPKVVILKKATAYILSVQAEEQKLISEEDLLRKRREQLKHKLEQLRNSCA
# Oxysterols receptor LXR-alpha (Homo sapiens), sequence (Q13133 whole entry, looked up, the tested form may be a part): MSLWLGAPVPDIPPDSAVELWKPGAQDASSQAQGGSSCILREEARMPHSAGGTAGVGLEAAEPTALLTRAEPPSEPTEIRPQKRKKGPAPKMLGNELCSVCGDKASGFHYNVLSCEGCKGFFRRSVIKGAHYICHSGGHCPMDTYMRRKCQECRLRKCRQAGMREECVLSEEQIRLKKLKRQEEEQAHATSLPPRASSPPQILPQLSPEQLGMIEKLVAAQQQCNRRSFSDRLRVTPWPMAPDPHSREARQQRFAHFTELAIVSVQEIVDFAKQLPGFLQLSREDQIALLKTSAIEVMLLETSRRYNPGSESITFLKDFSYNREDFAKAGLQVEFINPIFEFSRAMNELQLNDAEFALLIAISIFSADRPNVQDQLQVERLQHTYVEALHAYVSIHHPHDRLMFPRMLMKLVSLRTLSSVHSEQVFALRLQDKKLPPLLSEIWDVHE
# Transcriptional activator Myb (Homo sapiens), sequence (P10242 whole entry, looked up): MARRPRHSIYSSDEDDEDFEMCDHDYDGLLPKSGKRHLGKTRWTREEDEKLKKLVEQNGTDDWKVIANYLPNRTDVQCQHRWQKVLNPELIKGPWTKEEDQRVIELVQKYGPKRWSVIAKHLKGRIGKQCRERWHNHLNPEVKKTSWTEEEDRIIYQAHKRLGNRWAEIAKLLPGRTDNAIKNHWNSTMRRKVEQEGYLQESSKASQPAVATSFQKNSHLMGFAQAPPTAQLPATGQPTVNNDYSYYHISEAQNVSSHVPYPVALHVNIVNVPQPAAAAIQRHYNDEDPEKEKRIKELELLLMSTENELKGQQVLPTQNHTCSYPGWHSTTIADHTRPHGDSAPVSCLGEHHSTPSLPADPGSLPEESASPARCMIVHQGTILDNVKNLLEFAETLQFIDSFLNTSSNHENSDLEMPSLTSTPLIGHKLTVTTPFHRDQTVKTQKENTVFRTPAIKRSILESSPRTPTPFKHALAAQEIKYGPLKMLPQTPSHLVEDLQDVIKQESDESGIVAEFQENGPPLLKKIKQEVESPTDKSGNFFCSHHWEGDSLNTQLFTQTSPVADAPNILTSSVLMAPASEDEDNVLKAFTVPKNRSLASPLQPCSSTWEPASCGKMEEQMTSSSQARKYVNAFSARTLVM
# Nuclear receptor subfamily 4 group A member 2 (Homo sapiens), sequence (P43354 whole entry, looked up): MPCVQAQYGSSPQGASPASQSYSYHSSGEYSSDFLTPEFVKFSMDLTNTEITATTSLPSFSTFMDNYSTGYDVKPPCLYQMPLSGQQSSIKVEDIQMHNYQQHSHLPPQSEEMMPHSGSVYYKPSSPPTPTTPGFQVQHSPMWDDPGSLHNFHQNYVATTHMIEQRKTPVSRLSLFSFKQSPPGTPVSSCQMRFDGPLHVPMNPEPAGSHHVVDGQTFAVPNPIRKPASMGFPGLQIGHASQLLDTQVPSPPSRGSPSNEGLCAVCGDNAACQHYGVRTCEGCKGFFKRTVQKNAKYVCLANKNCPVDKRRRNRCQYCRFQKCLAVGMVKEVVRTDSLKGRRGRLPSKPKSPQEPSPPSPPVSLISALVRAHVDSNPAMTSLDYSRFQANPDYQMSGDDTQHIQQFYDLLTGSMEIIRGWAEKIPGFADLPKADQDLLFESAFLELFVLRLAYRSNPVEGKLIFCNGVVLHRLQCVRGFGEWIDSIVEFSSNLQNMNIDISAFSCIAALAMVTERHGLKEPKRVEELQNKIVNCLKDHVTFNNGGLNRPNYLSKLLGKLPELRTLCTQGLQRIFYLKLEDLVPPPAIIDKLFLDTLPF
# Hepatocyte nuclear factor 4-alpha (Homo sapiens), sequence (P41235 whole entry, looked up, the tested form may be a part): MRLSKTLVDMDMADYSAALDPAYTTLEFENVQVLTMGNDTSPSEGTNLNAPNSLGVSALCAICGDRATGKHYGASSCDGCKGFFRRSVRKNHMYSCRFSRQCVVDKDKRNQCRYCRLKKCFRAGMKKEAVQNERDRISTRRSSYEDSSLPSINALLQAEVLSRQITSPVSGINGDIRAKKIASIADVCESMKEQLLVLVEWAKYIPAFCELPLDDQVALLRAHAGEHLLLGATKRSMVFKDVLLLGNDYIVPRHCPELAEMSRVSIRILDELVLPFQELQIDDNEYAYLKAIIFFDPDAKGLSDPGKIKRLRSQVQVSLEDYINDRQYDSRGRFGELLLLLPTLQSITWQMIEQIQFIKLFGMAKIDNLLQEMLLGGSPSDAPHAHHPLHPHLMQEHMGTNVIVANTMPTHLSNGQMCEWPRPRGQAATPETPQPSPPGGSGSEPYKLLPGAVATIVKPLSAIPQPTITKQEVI
# Bile acid receptor (Homo sapiens), sequence (Q96RI1 whole entry, looked up, the tested form may be a part): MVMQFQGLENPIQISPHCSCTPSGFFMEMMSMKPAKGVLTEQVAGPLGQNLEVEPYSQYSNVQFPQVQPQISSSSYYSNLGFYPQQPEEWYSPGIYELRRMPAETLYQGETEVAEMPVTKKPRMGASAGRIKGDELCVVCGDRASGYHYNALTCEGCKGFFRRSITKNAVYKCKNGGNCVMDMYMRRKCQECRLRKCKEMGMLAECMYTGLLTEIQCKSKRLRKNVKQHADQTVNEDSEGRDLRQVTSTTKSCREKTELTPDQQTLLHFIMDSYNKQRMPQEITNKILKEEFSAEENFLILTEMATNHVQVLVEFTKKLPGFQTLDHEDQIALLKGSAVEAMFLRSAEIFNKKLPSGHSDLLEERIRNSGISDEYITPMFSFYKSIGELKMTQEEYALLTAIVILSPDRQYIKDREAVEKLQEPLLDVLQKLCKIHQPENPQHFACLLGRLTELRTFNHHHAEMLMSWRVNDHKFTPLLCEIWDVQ
# Nuclear respiratory factor 1 (Homo sapiens), sequence (Q16656 whole entry, looked up): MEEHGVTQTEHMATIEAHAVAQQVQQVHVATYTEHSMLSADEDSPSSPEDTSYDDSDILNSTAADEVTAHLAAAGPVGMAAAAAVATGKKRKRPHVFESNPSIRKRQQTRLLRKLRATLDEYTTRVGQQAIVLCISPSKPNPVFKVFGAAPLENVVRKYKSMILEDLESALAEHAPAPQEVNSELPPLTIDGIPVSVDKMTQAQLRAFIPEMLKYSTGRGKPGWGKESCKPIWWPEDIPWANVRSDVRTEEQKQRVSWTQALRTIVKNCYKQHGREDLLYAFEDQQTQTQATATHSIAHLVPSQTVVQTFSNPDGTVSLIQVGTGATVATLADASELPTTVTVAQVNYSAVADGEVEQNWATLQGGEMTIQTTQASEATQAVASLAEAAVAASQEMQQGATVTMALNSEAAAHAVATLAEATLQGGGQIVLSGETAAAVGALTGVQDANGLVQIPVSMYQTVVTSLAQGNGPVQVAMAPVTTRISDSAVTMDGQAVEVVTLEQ
# Cellular tumor antigen p53 (Homo sapiens), sequence (P04637 whole entry, looked up): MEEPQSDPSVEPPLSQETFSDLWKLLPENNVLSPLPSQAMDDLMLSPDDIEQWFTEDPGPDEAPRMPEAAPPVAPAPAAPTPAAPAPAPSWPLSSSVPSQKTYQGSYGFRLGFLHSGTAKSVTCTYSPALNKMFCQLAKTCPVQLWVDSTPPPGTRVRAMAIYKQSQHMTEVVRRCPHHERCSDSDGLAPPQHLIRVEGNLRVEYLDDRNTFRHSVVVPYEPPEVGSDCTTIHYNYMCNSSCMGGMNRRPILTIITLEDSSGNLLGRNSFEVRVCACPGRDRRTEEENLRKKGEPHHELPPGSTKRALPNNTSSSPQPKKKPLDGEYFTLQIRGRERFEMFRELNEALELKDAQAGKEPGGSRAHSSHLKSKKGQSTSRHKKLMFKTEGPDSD
smiles,measurement,setting,value
CCOC(=O)N1CCC(=C2c3ccc(Cl)cc3CCc3cccnc32)CC1,outcome,[1],inactive
same,outcome,[2],inactive
same,AC50,[3],15.6 µM (active)
same,outcome,[4],inactive
same,outcome,[5],inactive
same,outcome,[6],inactive
same,outcome,[7],inactive
same,outcome,[8],inactive
same,outcome,[9],inactive
same,outcome,[10],inactive
same,AC50,[11],7.13 µM (active)
C=C(C)C(=O)OCC(C)C,outcome,[1],inactive
same,outcome,[3],inactive
same,outcome,[4],inactive
same,outcome,[6],inactive
same,outcome,[7],inactive
same,outcome,[8],inactive
same,outcome,[9],inactive
same,outcome,[10],inactive
same,outcome,[11],inactive
CCN(Cc1cccc(S(=O)(=O)O)c1)c1ccc(C(=C2C=CC(=[N+](CC)Cc3cccc(S(=O)(=O)[O-])c3)C=C2)c2ccccc2)cc1,outcome,[12],inactive
same,outcome,[13],inactive
same,outcome,[14],inactive
same,outcome,[15],inactive
same,outcome,[2],inactive
same,outcome,[3],inactive
same,outcome,[4],inactive
same,outcome,[5],inactive
same,outcome,[6],inactive
same,outcome,[7],inactive
same,outcome,[8],inactive
same,AC50,[9],112 µM (active)
same,outcome,[10],inactive
same,outcome,[11],inactive
CCCCCCCCCCOS(=O)(=O)O,outcome,[1],inactive
same,outcome,[4],inactive
same,outcome,[5],inactive
same,outcome,[6],inactive
same,outcome,[7],inactive
same,outcome,[8],inactive
same,AC50,[9],99.5 µM (active)
same,outcome,[10],inactive
same,outcome,[11],inactive
CC1=CC[C@H]2C[C@@H]1C2(C)C,outcome,[12],inactive
same,outcome,[13],inactive
same,outcome,[2],inactive
same,outcome,[3],inactive
same,outcome,[4],inactive
same,outcome,[5],inactive
same,outcome,[6],inactive
same,outcome,[7],inactive
same,outcome,[8],inactive
same,outcome,[9],inactive
same,outcome,[10],inactive
C[C@]12CCC(=O)C=C1CC[C@@H]1[C@@H]2C(=O)C[C@@]2(C)[C@H]1CC[C@]2(O)C(=O)CO,outcome,[12],inactive
same,outcome,[13],inactive
same,outcome,[14],inactive
same,outcome,[15],inactive
same,outcome,[4],inactive
same,outcome,[5],inactive
same,outcome,[6],inactive
same,outcome,[7],inactive
same,outcome,[8],inactive
same,outcome,[9],inactive
same,outcome,[10],inactive
same,outcome,[11],inactive
Nc1ccc(N)c(Cl)c1,outcome,[1],inactive
same,outcome,[14],inactive
same,outcome,[3],inactive
same,outcome,[4],inactive
same,outcome,[5],inactive
same,AC50,[6],46.6 µM (active)
same,AC50,[7],33.4 µM (active)
same,AC50,[9],4.45 µM (active)
same,outcome,[10],inactive
same,AC50,[11],33.4 µM (active)
same,outcome,[16],inactive
same,outcome,[17],inactive
same,AC50,[18],7.54 µM (active) and 7.95 µM (active)
same,AC50,[19],20 µM (active) and 15.1 µM (active)
CC(=O)[C@H]1[C@H](C#N)C[C@H]2[C@@H]3CC=C4C[C@@H](O)CC[C@]4(C)[C@H]3CC[C@@]21C,outcome,[12],inactive
same,outcome,[13],inactive
same,outcome,[15],inactive
same,outcome,[3],inactive
same,outcome,[4],inactive
same,outcome,[5],inactive
same,outcome,[6],inactive
same,outcome,[7],inactive
same,outcome,[8],inactive
same,outcome,[9],inactive
same,outcome,[11],inactive
CCCCCC(C)O (stereo not given),outcome,[12],inactive
same,outcome,[13],inactive
same,outcome,[14],inactive
same,outcome,[15],inactive
same,outcome,[4],inactive
same,outcome,[5],inactive
same,outcome,[6],inactive
same,outcome,[7],inactive
same,outcome,[8],inactive
same,outcome,[9],inactive
same,outcome,[10],inactive
CCCCCC/C=C/C=O,outcome,[12],inactive
same,outcome,[13],inactive
same,outcome,[2],inactive
same,outcome,[4],inactive
same,outcome,[5],inactive
same,outcome,[6],inactive
same,outcome,[7],inactive
same,AC50,[9],47.7 µM (active)
same,outcome,[10],inactive
CC=CC(F)(F)C(F)(F)C(F)(F)F,outcome,[12],inactive
same,outcome,[13],inactive
same,outcome,[14],inactive
same,outcome,[15],inactive
same,outcome,[2],inactive
same,outcome,[3],inactive
same,outcome,[4],inactive
same,outcome,[5],inactive
same,outcome,[6],inactive
same,outcome,[7],inactive
same,outcome,[8],inactive
same,outcome,[9],inactive
same,outcome,[10],inactive
same,outcome,[11],inactive

# Source: PubChem BioAssay (EPA / NIEHS)
